± gives the standard deviation. Over roughly 3,700 sequences, “pre-steady-state target cleavage rate” has its median near 0.02; the highest 2% begin near 0.23. Shown is part of a subset that was picked to be rich in the highest values.
The sequences below were run on MILI (PIWIL2) piRISC loaded with Kctd7 piRNA (26 nt) (assay: pre-steady-state target cleavage rate (min^-1); MIWI and MILI are mouse PIWI proteins and EfPiwi is from a freshwater sponge; tags in brackets are library labels; higher = faster piRNA-guided slicing of the target). Conditions: guide: Kctd7 piRNA 5'p-UGUUAAUCUCUCAGAGAAGGUGACAG; auxiliary factor: 500 nM mouse GTSF1.
Procedure: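 Cleave-'n-Seq: a library of target RNAs (target site embedded in constant flanks, ACAGCATTCCGCGTTAGTGATATCCG... 5' flank; DNA-blocked outside the site) at 0.1 nM was incubated with 1 nM active mouse MILI or MIWI piRISC (synthetic 5'-monophosphorylated piRNA guide) with or without 500 nM mouse GTSF1 at 33 °C for 1 min to 16 h. Uncleaved targets were sequenced and normalised to non-target controls, and the pooled three trials were fitted to a burst-and-steady-state model to give the pre-steady-state cleavage rate (min^-1; k3 is constrained to at most 1e-4). Sequence is the target site only; target names encode pairing extent (gX:gY) and contiguous / 1-mismatch / 2-mismatch / bulge geometry. Fits with R² ≤ 0 are excluded.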

Sequence | pre-steady-state target cleavage rate
UAGUGACAGACCUUCUCUGAGAGAUUAGCA | 0.0252 ± 0.013
UAGUGAGUCACCUUCUCUGAGAGUUAAACA | 0.297 ± 0.086
UAGUCUGUCUCCUACUCUGAGAGAUUAACA | 0.157 ± 0.0082
UAGUAUGUCACCUUCUCUGAGAGAUUAACA | 0.211 ± 0.019
UAGUGACAGUGGAAGAGUGAGGAGAUUAACA | < 0.0001
UAGUGUGUCACCUUUCUGAGAGAUUAACA | 0.0596 ± 0.013
UAGUGUGUCACCUUCUCUGAGAGAUUAAAA | 0.108 ± 0.022
UAGUGACACAGCUUCUCUGUGAGAUUAACA | 0.0271 ± 0.0057
UAGUGUGUCAGGUUCUCUGAGAGAUUAUGA | 0.00789 ± 0.0035
UAGUCUGUCACCUUCUCUGAGAGUUUUACA | 0.171 ± 0.054
UAGUGAGUCACCUUCUCUGAGAGUAUUAACA | 0.158 ± 0.019
UAGUGAGUCACCCUUCUCUGAGAGAUUAACA | 0.19 ± 0.02
UAGUGUCUCACCUUCUCUGAGAGAUUAUGA | 0.0163 ± 0.0063
UAGUGUGUCACCUUCUCUGAGAAAUUAACA | 0.112 ± 0.019
UAGUGACAGUCCUUCUCUGAUGAGAUUAACA | 0.00278 ± 0.0025
UAGUGACACACCUUCUGAGAGAGAUUAUGA | 0.0134 ± 0.0078
UAGUCUCUCACCAUCUCUGAGAGAUUAACA | 0.0256 ± 0.0069
UAGUGACUCACCUUCUGUGAGAGUUUAACA | 0.0308 ± 0.01
UAGUGACUCACCUUCUCUGAGAGCAUUAACA | 0.144 ± 0.016
UAGUGAGUCACCUUCUCUGAGAGAAUUAACA | 0.318 ± 0.059
UAGUGACAGUCCGUCUCUGAGAGAUUAACA | 0.0557 ± 0.0066
UAGUGUGUCACCUACUCUGAGAGAUUUUGA | 0.0414 ± 0.016
UAGUGUGUCACCUUGUCUGAGAGAUUAACA | 0.134 ± 0.021
UAGUGAGUCACCUUCUCUGAGAAAUUAACA | 0.132 ± 0.027

Sequence | pre-steady-state target cleavage rate
UAGUGACAGUGGAACUCUGACAGAUUAUCA | < 0.0001
UAGUGAGUCACCUUCUCUGAGAGAUUACCA | 0.251 ± 0.05
UAGUCGUGUCACCUUCUCUGAGAGAUUAACA | 0.199 ± 0.01
UAGUCUGUCACCUUCUCUGAGAGAGUAACA | 0.245 ± 0.033
UAGUGACAGACCUUCUCUGUGAGAUAAACA | 0.0102 ± 0.0046
UAGUGUGUCACCUUCUUUGAGAGAUUAACA | 0.229 ± 0.016
UAGUGAGUCACCUUCACAGAGAGAUUAACA | 0.0664 ± 0.0081
UAGUGUGUCACCAUCUCUGAGAGAUUUACA | 0.158 ± 0.033
UAGUGUGUCACCAUCUCUGAGAGAUUAUGA | 0.0243 ± 0.0082
UAGUGUGCCACCUUCUCUGAGAGAUUAACA | 0.227 ± 0.023
UAGUGAGUCACCUUCUGUGUGAGAUUAACA | 0.0434 ± 0.0067
UAGUGACAGUGCUUCUCCGAGAGAUUAACA | 0.0082 ± 0.0034
UAGUGAGUCACCUUCUCUGAGAGAUAUAACA | 0.347 ± 0.046
UAGUGAGUCACCUUCUCUGAGAGAAAAACA | 0.0915 ± 0.023
UAGUCAGUCACCAUCUCUGAGAGAUUAACA | 0.171 ± 0.0086
UAGUGACACACCUUCUCUGAGAGAUUAACA [g2:g22:cont:t1A] | 0.178 ± 0.01
UAGUGAGUCACCUUCUCUCAGAGUUUAACA | 0.0248 ± 0.0099
UAGUCUGUCACCUUCUCCGAGAGAUUAACA | 0.21 ± 0.038
UAGUGACAGUGGAAGACUGACAGAUUUACA | < 0.0001
UAGUGACUCACCUUGCUCUGAGAGAUUAACA | 0.048 ± 0.016
UAGUGAGUCACCUUCUCUGAGAGAUUAACG [g2:g24:cont:t1G] | 0.284 ± 0.021
UAGUCUGUCCACCUUCUCUGAGAGAUUAACA | 0.15 ± 0.018
UAGUGAGUCACGUUCUCUGUGAGAUUAACA | 0.0376 ± 0.0033
UAGUGACAGACCUUGUCUGACAGAUUAACA | 0.0121 ± 0.0036

Sequence | pre-steady-state target cleavage rate
UAGUGUGUCACCUUCUCUGAGAGUUAACA | 0.194 ± 0.055
UAGUGAGUCACCUUCACUGACAGAUUAACA | 0.0411 ± 0.013
UAGUGAGUCACCUUCUCUGAGAGAUUUAACA | 0.225 ± 0.04
UAGUGACAGUGGAAGAGAGAGAGAUUGAACA | < 0.0001
UAGUGAGUCACCUACUCUGAGAGAUUUACA | 0.164 ± 0.053
UAGUGACUCACCUUCUCUGAGAGAUGUAACA | 0.172 ± 0.028
UAGUCUGUCACCUUCUCUGAGAGAUCUAACA | 0.258 ± 0.054
UAGUCUGUCACCUUCUCUGAGAGAUUAAACA | 0.147 ± 0.018
UAGUGAGUGACCUUGUCUGAGAGAUUAACA | 0.0726 ± 0.014
UAGUGUGCUCACCUUCUCUGAGAGAUUAACA | 0.205 ± 0.013
UAGUGAGACACCUUCUCUGAGAGAUUAACA | 0.185 ± 0.011
UAGUGAGUCACCUUCUGCUGAGAGAUUAACA | 0.264 ± 0.058
UAGUGUGUCAGCUUCUCUGUGAGAUUAACA | 0.0415 ± 0.0032
UAGUGACAGUGCUUCUCUGAGAAAUUAACA | 0.00916 ± 0.0047
UAGUCCUGUCACCUUCUCUGAGAGAUUAACA | 0.275 ± 0.026
UAGUGUGAGACCUUCUCUGAGAGAUUAACA | 0.101 ± 0.0091
UAGUCUGUCACCUUCUCUGAGAGAUUAACU [g2:g26:cont:t1U] | 0.244 ± 0.026
UAGUGAGUCACCUUCUCUGUGAGAUAAACA | 0.0242 ± 0.0096
UAGUCUGUCACCUUCUCUGAGAGUAUUAACA | 0.173 ± 0.013
UAGUGAGUCACCUUCUCCGAGAGAUUAACA | 0.394 ± 0.084
UAGUGACACACCUUCUCUGAGAGAUUUAACA | 0.243 ± 0.023
UAGUGAGUCACCUUCUUGAGAGAUUAACA | 0.0386 ± 0.014
UAGUGACACACCUUCUCUCUGAGAUUAACA | 0.00653 ± 0.0037

From the supplement of paper PMC10338343
